The record followed here is PubChem BioAssay (EPA / NIEHS).

In general, AC50 refers to the midpoint of the concentration-response curve, whichever way the signal moves.

Results filed as inconclusive are left out. Active and inactive are the calls of the source. How the source made its calls, unless noted: active means hit-call score of the fitted dose curve at least 0.9, where 1 is the maximum; inconclusive means response in the unintended direction; inactive means score below 0.9.

Test [1] is described as follows: ATG_TCF_b_cat_CIS: Attagene CIS-FACTORIAL HepG2 Assay for human T-Cell-Factor with beta-catenin (TCF/b-cat) (AID 2282965; active means hit-call score of the fitted dose curve at least 0.9, where 1 is the maximum; inactive means score below 0.9). As to conditions: HepG2 TCF/beta-catenin cis-reporter transcription, actives raise or lower the signal. The method in brief: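 In this cis-format system, transfected HepG2 cells report endogenous transcription factor activity. Readout after 24 h exposure is reporter transcript abundance from RT-PCR and capillary electrophoresis, analysed for gain or loss of signal versus DMSO.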

Test [2] in a line: ATG_TAL_CIS: Attagene CIS-FACTORIAL HepG2 Assay for human TAL Basal Promoter (AID 2282966; active means hit-call score of the fitted dose curve at least 0.9, where 1 is the maximum; inactive means score below 0.9;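 further: background control endpoint measuring basal TAL promoter reporter mRNA not a specific factor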). Conditions: HepG2 Attagene cis-factorial TAL promoter reporter; actives raise or lower the signal. The gist of the method: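 After 24 hours of chemical exposure, transfected HepG2 cells yielded RNA that was converted to 6-FAM-labelled, HpaI-digested reporter fragments for capillary electrophoresis. Values derive from bidirectional fitting against DMSO controls.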

Test [3] can be described thus: ATG_TGFb_CIS: Attagene CIS-FACTORIAL HepG2 Assay for human Transforming Growth Factor (TGF) (AID 2282967; active means hit-call score of the fitted dose curve at least 0.9, where 1 is the maximum; inactive means score below 0.9). As to conditions: HepG2 Attagene CIS TGFb reporter, mRNA transcription; actives raise or lower the signal. The gist of the method:
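Transient MRTU transfection of HepG2 (FuGene 6). Dose 24 h. TriZol RNA, oligo(dT) RT, PCR, 6-FAM primer extension, HpaI cut, CE. Bidirectional fit, DMSO = baseline.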

Test [4] in a line: ATG_VDRE_CIS: Attagene CIS-FACTORIAL HepG2 Assay for human Vitamin D Receptor Element (VDRE) (AID 2282968; active means hit-call score of the fitted dose curve at least 0.9, where 1 is the maximum; inactive means score below 0.9). Conditions: HepG2 VDRE cis-reporter transcription, actives raise or lower the signal. The gist of the method: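 Transfected HepG2 reporter cells, chemical treatment 24 h. RNA isolated, cDNA amplified with reporter-specific primers, products analysed by capillary electrophoresis. Endpoint fitted in both directions versus DMSO.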

Test [5] addresses Estrogen receptor (Homo sapiens) (UniProt P03372). In words: ATG_ERa_TRANS: Attagene TRANS-FACTORIAL HepG2 Assay for human Estrogen Receptor alpha (ERa) (AID 2282970). As to conditions: HepG2 Attagene TRANS ERa GAL4 reporter, mRNA. The method in brief: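 Liver-derived HepG2 cells expressing chimeric nuclear receptor-Gal4 proteins from transient transfection were exposed for 24 hours. Gain of reporter mRNA signal versus DMSO, read by capillary electrophoresis of FAM-labelled PCR products, was recorded.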

Test [6] concerns the target Steroid hormone receptor ERR1 (Homo sapiens) (UniProt P11474). In words: ATG_ERRa_TRANS: Attagene TRANS-FACTORIAL HepG2 Assay for human Estrogen-Related Receptor alpha (ERRa) (AID 2282971). Conditions: HepG2 Attagene TRANS reporter, ERRa transactivation. The gist of the method:
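Reporter transcript induction was quantified by RT-PCR and capillary electrophoresis of FAM-labelled, HpaI-cut products after 24 h treatment of HepG2 cells carrying transiently transfected GAL4-UAS reporter units and an exogenous ERRa-Gal4 fusion; activity scored as increase over DMSO.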

In test [7] the target is X-box-binding protein 1 (Homo sapiens) (UniProt P17861). The test is described as follows: ATG_Xbp1_CIS: Attagene CIS-FACTORIAL HepG2 Assay for human X-box Binding Protein 1 (XBP1) (AID 2282972; active means hit-call score of the fitted dose curve at least 0.9, where 1 is the maximum; inactive means score below 0.9). Conditions: HepG2 XBP1 cis-element reporter, Attagene multiplex; actives raise or lower the signal. The gist of the method:
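Multiplexed cis-reporter readout in transfected HepG2 liver cells. Exposure lasted 24 hours. Activity in either direction was fitted against DMSO as negative control and baseline.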

Test [8] can be described thus: ATG_M_19_TRANS: Attagene TRANS-FACTORIAL HepG2 Assay for M19 Transcription Factor (Internal Marker) (AID 2282974). Conditions: HepG2 Attagene TRANS-FACTORIAL M19 internal marker reporter. The gist of the method:
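Background-control readout: after 24 h chemical exposure of transfected HepG2 carrying GAL4-driven reporter units, RNA was reverse-transcribed, amplified, fluorescently labeled and sized by capillary electrophoresis; gain-of-signal fit against DMSO.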

Test [9] has as its target Oxysterols receptor LXR-alpha (Homo sapiens) (UniProt Q13133). The test is described as follows: ATG_LXRa_TRANS: Attagene TRANS-FACTORIAL HepG2 Assay for human Liver X Receptor alpha (LXRa) (AID 2282980). As to conditions: HepG2 Attagene TRANS reporter, LXRa transactivation. The gist of the method:
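Transfect HepG2 with GAL4-UAS multiplex reporter constructs (TRANS format, chimeric receptor-GAL4); treat 24 h; extract RNA, reverse-transcribe, PCR-amplify, FAM-label, HpaI-digest; resolve fragments by capillary electrophoresis. Upward response vs DMSO.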

Test [10] deals with Hepatocyte nuclear factor 4-alpha (Homo sapiens) (UniProt P41235). In words: ATG_HNF4a_TRANS: Attagene TRANS-FACTORIAL HepG2 Assay for human Hepatocyte Nuclear Factor 4 alpha (HNF4a) (AID 2282982). As to conditions: HepG2 HNF4a transactivation reporter, mRNA readout. The gist of the method:
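Using HepG2 liver cells transfected with GAL4-UAS reporter units, chemical-induced mRNA increases were assessed after 24 hours. Fluorescent RT-PCR fragments were separated by capillary electrophoresis and compared with DMSO negative controls.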

Test [11] can be described thus: ATG_M_32_TRANS: Attagene TRANS-FACTORIAL HepG2 Assay for M32 Transcription Factor (Internal Marker) (AID 2282984).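 Further: transcript level of a background control reporter unit measured by RT-PCR and capillary electrophoresis.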 Conditions: HepG2 Attagene TRANS M32 internal marker reporter. The gist of the method:
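Fluorescence-detected mRNA induction, HepG2 liver cells, 24 h after dosing. Multiple GAL4-UAS reporter units introduced by transient transfection; background-control endpoint analysed for gain of signal against DMSO.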

The target in test [12] is Transcriptional activator Myb (Homo sapiens) (UniProt P10242). In words: ATG_Myb_CIS: Attagene CIS-FACTORIAL HepG2 Assay for human Myeloblastosis (Myb) Proto-Oncogene Transcription Factor (AID 2282986; active means hit-call score of the fitted dose curve at least 0.9, where 1 is the maximum; inactive means score below 0.9). Conditions: HepG2 Attagene CIS-FACTORIAL Myb reporter transcription; actives raise or lower the signal. The gist of the method:
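Reporter mRNA is quantified by RT-PCR and capillary electrophoresis 24 h after dosing HepG2 cells transfected with cis-regulated reporter units, which track endogenous transcription factor activity. Gain and loss of signal are fitted versus DMSO baseline.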

The target in test [13] is Nuclear receptor subfamily 1 group I member 3 (Homo sapiens) (UniProt Q14994). The test is described as follows: ATG_CAR_TRANS: Attagene TRANS-FACTORIAL HepG2 Assay for human Constitutive Androstane Receptor (CAR) (AID 2282969).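 Further: activators raise reporter mRNA above DMSO so AC50 marks induction.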 Conditions: HepG2 Attagene TRANS-FACTORIAL CAR reporter. The method in brief:
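Steps: transient transfection of HepG2 with multiple GAL4-UAS reporter units; 24 h compound incubation; RNA isolation, RT-PCR, 6-FAM primer extension, HpaI digest; capillary electrophoresis. Gain-of-signal relative to DMSO negative control.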

In test [14] the target is Glucocorticoid receptor (Homo sapiens) (UniProt P04150). In words: ATG_GR_TRANS: Attagene TRANS-FACTORIAL HepG2 Assay for human Glucocorticoid Receptor (GR) (AID 2282978).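 Further: activators score as hits since higher reporter transcript over DMSO is fitted.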 As to conditions: HepG2 Attagene TRANS GR reporter, mRNA transcription. The gist of the method: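 Readout is reporter transcript from a chimeric GR-Gal4 acting on GAL4-UAS in transfected human HepG2 liver cells after 24 h exposure, quantified by RT-PCR and capillary electrophoresis. Activation fitted upward against DMSO.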

The nature of test [15]: ATG_M_06_TRANS: Attagene TRANS-FACTORIAL HepG2 Assay for M06 Transcription Factor (Internal Marker) (AID 2282983).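 Further: reporter transcript level by RT-PCR then capillary electrophoresis fluorescence.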 As to conditions: HepG2 Attagene TRANS M06 internal marker reporter. The method in brief: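 Background control endpoint: reporter mRNA from transiently transfected HepG2 after 24 h dosing, detected by RT-PCR with capillary electrophoresis fluorescence. Analysed for gain versus DMSO.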

The target in test [16] is Nuclear receptor subfamily 4 group A member 2 (Homo sapiens) (UniProt P43354). In words: ATG_NURR1_TRANS: Attagene TRANS-FACTORIAL HepG2 Assay for human Nuclear Receptor Related Protein 1 (NURR1) (AID 2282985). As to conditions: HepG2 Attagene TRANS reporter, mRNA readout. The gist of the method:
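Chimeric NR-Gal4 proteins were expressed in human HepG2 cells bearing GAL4-UAS reporter units, and induced reporter mRNA was quantified 24 h post-dosing by RT-PCR and capillary electrophoresis.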

The nature of test [17]: ATG_GAL4_TRANS: Attagene TRANS-FACTORIAL HepG2 Assay for GAL4 (Internal Marker) (AID 2282976). Conditions: HepG2 Attagene TRANS GAL4 internal marker reporter. The gist of the method:
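First, HepG2 cells were transfected with reporter units under GAL4-UAS control. Next, they were treated with chemical for 24 h. Finally, RNA was reverse-transcribed, PCR-amplified, FAM-labelled and resolved by capillary electrophoresis, with induction scored against DMSO.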

In test [18] the target is Bile acid receptor (Homo sapiens) (UniProt Q96RI1). In words: ATG_FXR_TRANS: Attagene TRANS-FACTORIAL HepG2 Assay for Farnesoid X Receptor (FXR) (AID 2282979).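 Further: hits raise reporter mRNA above DMSO so AC50 marks FXR activation.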 As to conditions: HepG2 Attagene TRANS FXR-GAL4 reporter transcription. The method in brief: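 Transient transfection of HepG2 with multiplexed GAL4-UAS reporter units; exogenous FXR-GAL4 chimera. Dose 24 h → TriZol RNA → oligo(dT) RT → PCR, 6-FAM primer extension, HpaI cut → CE. Gain vs DMSO.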

The target in test [19] is Oxysterols receptor LXR-beta (Homo sapiens) (UniProt P55055). The test is described as follows: ATG_LXRb_TRANS: Attagene TRANS-FACTORIAL HepG2 Assay for human Liver X Receptor beta (LXRb) (AID 2282981). As to conditions: HepG2 Attagene TRANS GAL4-LXRb reporter, mRNA. The method in brief: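 Liver-derived HepG2 cells transfected with Gal4-responsive reporters were dosed for 24 h. Activation was scored as rise in reporter mRNA, by RT-PCR and capillary electrophoresis, above DMSO baseline.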
Oxysterols receptor LXR-beta (Homo sapiens), sequence (P55055 whole entry, looked up, the tested form may be a part): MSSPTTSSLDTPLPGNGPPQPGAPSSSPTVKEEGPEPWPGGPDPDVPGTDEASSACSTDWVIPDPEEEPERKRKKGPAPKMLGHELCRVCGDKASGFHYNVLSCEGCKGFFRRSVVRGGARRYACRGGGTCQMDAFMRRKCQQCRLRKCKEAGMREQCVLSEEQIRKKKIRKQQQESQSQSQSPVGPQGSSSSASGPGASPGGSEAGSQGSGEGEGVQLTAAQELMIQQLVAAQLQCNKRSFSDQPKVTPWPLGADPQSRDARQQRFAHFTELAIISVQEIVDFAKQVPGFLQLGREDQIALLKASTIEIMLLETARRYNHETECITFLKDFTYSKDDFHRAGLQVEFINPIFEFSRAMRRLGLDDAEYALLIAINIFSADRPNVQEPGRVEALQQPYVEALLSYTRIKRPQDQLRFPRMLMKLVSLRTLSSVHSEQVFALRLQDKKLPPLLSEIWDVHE

Hepatocyte nuclear factor 4-alpha (Homo sapiens), sequence (P41235 whole entry, looked up, the tested form may be a part): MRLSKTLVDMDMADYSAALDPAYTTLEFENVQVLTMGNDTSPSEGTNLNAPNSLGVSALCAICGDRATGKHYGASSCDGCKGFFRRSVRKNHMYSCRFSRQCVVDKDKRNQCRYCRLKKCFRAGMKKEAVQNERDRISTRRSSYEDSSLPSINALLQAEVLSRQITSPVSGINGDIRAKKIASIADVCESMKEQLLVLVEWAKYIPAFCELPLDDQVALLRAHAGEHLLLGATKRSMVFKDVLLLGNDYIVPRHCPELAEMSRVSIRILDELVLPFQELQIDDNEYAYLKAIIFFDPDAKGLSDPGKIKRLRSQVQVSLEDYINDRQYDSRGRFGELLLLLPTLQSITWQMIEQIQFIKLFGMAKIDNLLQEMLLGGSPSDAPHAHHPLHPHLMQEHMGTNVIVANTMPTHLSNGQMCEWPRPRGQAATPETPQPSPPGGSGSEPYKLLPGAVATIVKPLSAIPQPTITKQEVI
X-box-binding protein 1 (Homo sapiens), sequence (P17861 whole entry, looked up): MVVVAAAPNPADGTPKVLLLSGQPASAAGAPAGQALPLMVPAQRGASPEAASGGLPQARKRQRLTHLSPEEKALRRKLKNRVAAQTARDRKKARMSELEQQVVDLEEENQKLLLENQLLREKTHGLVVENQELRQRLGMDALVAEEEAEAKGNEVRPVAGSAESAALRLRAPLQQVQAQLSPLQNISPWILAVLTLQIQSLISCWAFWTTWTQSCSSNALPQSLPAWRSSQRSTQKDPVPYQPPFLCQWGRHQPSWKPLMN
Nuclear receptor subfamily 1 group I member 3 (Homo sapiens), sequence (Q14994 whole entry, looked up, the tested form may be a part): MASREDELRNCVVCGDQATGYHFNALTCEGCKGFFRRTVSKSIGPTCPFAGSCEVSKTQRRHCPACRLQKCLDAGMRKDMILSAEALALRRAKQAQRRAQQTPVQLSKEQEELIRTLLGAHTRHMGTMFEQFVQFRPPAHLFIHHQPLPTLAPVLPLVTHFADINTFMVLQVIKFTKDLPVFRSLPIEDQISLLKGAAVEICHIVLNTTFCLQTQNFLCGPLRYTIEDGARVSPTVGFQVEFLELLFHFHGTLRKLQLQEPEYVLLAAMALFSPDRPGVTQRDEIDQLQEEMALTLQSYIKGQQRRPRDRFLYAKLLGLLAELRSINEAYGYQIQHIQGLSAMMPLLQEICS
Glucocorticoid receptor (Homo sapiens), sequence (P04150 whole entry, looked up, the tested form may be a part): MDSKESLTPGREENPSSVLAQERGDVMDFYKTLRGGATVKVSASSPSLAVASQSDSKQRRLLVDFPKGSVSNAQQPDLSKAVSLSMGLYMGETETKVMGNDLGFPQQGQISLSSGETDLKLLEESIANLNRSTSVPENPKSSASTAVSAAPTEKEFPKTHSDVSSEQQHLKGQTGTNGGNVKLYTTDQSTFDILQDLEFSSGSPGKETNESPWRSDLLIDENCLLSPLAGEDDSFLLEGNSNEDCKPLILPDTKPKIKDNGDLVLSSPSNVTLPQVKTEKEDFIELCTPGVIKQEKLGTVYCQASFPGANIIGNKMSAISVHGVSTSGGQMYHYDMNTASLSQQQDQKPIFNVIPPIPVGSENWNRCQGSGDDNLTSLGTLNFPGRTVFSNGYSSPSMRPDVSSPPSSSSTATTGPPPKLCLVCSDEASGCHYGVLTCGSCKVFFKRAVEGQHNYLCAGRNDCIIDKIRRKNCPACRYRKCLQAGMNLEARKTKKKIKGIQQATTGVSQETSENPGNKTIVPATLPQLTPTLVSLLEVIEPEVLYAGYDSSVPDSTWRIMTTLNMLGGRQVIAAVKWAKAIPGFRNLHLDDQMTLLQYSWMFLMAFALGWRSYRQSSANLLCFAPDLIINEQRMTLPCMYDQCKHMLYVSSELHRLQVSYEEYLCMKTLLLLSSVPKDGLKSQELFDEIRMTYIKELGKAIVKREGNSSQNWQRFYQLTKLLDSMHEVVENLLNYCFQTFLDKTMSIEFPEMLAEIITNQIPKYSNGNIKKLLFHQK
Transcriptional activator Myb (Homo sapiens), sequence (P10242 whole entry, looked up): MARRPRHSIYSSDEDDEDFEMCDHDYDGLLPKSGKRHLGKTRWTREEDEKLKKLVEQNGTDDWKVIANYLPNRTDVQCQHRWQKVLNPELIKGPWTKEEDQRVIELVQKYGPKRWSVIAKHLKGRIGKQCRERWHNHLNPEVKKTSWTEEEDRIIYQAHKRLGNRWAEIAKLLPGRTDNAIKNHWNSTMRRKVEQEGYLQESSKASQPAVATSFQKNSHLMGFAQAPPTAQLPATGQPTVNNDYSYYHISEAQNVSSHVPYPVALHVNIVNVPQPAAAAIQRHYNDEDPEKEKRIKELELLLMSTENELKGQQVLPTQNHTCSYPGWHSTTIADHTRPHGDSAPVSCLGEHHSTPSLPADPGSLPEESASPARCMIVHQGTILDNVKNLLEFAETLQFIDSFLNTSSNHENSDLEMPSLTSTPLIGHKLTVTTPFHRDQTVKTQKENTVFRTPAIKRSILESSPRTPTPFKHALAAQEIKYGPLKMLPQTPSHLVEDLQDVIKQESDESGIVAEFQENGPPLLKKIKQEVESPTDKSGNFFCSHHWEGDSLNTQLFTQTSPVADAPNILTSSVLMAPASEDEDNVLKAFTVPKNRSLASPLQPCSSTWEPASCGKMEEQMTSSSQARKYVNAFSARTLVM
Oxysterols receptor LXR-alpha (Homo sapiens), sequence (Q13133 whole entry, looked up, the tested form may be a part): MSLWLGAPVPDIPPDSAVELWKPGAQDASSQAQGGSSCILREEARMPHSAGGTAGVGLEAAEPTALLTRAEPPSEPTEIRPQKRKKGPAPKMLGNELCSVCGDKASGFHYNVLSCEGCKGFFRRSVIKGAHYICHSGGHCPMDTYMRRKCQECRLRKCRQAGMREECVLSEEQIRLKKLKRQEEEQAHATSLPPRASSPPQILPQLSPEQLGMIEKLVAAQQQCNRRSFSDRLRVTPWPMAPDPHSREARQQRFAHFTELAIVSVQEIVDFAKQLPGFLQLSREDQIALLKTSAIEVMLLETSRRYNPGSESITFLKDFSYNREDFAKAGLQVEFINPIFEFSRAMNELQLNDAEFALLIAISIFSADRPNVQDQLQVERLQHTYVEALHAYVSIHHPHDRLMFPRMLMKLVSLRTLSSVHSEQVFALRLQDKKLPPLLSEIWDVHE
Estrogen receptor (Homo sapiens), sequence (P03372 whole entry, looked up, the tested form may be a part): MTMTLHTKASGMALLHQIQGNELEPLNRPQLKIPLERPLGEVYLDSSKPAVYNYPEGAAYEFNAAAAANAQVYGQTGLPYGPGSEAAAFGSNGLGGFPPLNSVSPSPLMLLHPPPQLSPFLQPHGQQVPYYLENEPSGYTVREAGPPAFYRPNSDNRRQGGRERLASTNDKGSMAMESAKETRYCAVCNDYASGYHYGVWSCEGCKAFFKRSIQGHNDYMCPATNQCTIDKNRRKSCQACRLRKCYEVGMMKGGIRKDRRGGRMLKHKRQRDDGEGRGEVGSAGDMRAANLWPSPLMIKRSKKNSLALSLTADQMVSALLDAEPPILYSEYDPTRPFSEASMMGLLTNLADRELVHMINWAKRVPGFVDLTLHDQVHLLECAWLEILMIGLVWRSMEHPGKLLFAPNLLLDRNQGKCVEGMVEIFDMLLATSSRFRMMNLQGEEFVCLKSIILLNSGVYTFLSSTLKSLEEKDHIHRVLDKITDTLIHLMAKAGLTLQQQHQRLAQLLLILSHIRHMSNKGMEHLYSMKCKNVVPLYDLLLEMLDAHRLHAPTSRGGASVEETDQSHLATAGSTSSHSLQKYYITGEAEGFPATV
Steroid hormone receptor ERR1 (Homo sapiens), sequence (P11474 whole entry, looked up, the tested form may be a part): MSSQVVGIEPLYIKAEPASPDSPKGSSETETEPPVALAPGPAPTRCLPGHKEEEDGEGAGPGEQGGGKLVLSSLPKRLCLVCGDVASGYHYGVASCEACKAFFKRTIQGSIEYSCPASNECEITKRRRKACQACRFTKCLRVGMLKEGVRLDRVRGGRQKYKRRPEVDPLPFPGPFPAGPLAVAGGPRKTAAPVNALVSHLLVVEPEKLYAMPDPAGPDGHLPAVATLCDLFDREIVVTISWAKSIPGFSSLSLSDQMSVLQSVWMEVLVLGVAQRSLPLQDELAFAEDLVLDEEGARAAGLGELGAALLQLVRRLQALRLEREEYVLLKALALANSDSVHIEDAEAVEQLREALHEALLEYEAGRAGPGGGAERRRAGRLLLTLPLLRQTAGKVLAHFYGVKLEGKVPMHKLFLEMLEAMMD
Bile acid receptor (Homo sapiens), sequence (Q96RI1 whole entry, looked up, the tested form may be a part): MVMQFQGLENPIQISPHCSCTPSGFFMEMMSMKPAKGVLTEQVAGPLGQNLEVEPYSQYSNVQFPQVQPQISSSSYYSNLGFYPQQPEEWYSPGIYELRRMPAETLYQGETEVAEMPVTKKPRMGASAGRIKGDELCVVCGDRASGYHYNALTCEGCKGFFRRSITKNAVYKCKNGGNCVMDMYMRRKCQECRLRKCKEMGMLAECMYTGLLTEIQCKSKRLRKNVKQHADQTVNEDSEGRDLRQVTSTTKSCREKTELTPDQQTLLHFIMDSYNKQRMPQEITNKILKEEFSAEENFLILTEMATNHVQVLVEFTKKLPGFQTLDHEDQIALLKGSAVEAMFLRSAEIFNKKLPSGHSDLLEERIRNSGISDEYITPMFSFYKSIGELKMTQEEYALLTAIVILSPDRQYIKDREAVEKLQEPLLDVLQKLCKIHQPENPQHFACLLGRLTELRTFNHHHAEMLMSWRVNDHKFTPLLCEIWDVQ

On to `OC[C@@H](O)[C@H](O)[C@@H](O)[C@@H](O)CO`, for which the call in test [1], in [2], in test [3], in test [4], in [6] and in test [7] was inactive. Also, the call in test [8], in test [9], in test [10], in test [11] and in [12] was inactive. In addition, in test [5], the concentration at half-maximal activity (AC50) was 13.8 µM (active).
On to `N=C1N=C(N)c2ccccc21`, for which the compound was classed as inactive in test [1], in test [2], in test [3], in test [4], in [13] and in test [8]. For the same compound, the result in test [14], in [9], in test [10], in test [15], in [11] and in [16] was inactive. Moreover, the call in test [12] was inactive. In addition, the AC50 in test [5] was 100 µM (active).
Take `CC=CC(=O)C1=C(C)C=CCC1(C)C`: the call in [1], in test [2], in test [3], in test [4], in test [13] and in test [6] was inactive. The call in test [7], in test [8], in test [17], in test [14], in test [18] and in test [9] was inactive. The outcome in [19], in test [10] and in test [12] was inactive.
With `CCCC[N+](C)(CCCC)CCCC`, the compound was called inactive in test [1], in [2], in test [3], in test [4], in test [13] and in test [7]. The compound was classed as inactive in test [8], in [17], in test [14], in [9], in test [19] and in test [11]. Also, in test [12], the outcome was inactive.
As to `CC(=O)C1C(=O)C=C(C)OC1=O` (stereo not given), the outcome in [1], in [2], in test [3], in test [4], in test [13] and in test [7] was inactive. Further, the compound was classed as inactive in test [8], in test [18], in [15], in test [11] and in [12].
